D1 antag = human D1 dopamine receptor antagonism. HEK293 TREx D1 cells, calcium flux, dopamine EC80; stronger effect = lower value. activity change, negative = inhibition, % at 10 µM. 360,000 tested, 3.2% active. P21728; in the data active = activity change below about -30%
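Allosteric or orthosteric antagonism assessed as attenuation of the calcium response to EC80 dopamine, added 180 s after compound, in induced HEK293 Trex D1 cells loaded with no-wash calcium dye.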
TRHR enhancer = allosteric enhancers of human TRH receptor | P34981 | TRHR cells, fluo-8 calcium fluorescence, EC20 TRH enhancement | enhancement, % at 2 µM | 360,000 tested, 0.66% active | AID 493056; in the data active = enhancement above about 30%
Target sequence (P34981 whole entry, looked up): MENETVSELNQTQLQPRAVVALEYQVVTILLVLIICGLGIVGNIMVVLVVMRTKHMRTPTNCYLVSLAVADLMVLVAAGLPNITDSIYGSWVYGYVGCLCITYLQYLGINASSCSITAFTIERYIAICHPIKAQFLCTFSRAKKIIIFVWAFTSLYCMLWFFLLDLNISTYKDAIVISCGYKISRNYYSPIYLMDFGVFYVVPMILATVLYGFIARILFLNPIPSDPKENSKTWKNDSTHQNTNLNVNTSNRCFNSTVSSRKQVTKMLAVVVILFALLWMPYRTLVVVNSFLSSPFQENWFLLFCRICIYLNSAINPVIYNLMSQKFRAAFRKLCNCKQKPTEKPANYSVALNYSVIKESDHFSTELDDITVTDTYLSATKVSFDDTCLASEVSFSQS
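TRHR-expressing cells loaded with fluo-8 calcium dye were read kinetically (ex 480/em 530) during compound addition, then stimulated with an EC20 of TRH (10 nM final). Enhancement of the Gq-mediated intracellular calcium response was scored.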
TRHR agonist = activates the human TRH receptor; P34981; 360,000 tested, 0.18% active; TRHR cells, calcium flux fluo-8, FDSS agonist mode; AID 493084; activation, % at 2 µM
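In this calcium-flux screen, cells bearing human TRHR are dye-loaded with fluo-8, baselined for 10 cycles, then exposed to library compounds; positive kinetic calcium responses during the agonist phase mark hits, with TRH as control.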
D1 ag = agonists of human D1 dopamine receptor. P21728. activation, % at 2 µM. 360,000 tested, 1% active. AID 504660. HEK293 T-REx D1 cells, calcium flux, agonist mode
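Agonism was scored from calcium flux recorded over 180 s (1 read/s) after pintool compound addition, following a 10-cycle baseline. Cells were inducible force-coupled HEK293 TREx D1, plated overnight at 30 C and loaded with no-wash calcium dye.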
D1 PAM = human D1 dopamine receptor positive modulation; AID 504651; 360,000 tested, 0.036% active; P21728; potentiation, % at 10 µM; HEK293 TREx D1 cells, calcium flux, dopamine EC20 potentiation; in the data active = potentiation above about 30%
Of the large screens only hits and unclear results are named; the others gave an inactive call; ! = a repeat was not active. In the library only some 4.6% were active in any assay of this set; here they are far more common. Cut-off read from the data, not from the text of the source, unless noted: active = activation above about 30%; inactive = the rest.

Cc1cc(C)n(CCCN2CCC(C(=O)Nc3cccc(-c4cccc(F)c4)c3)CC2)n1	D1 antag -58, D1 ag 34
CCCCCCCCNC(C)C(O)c1ccc(SC(C)C)cc1 (stereo not given)	D1 ag 50
Cc1cc(=O)n2nc(N3CCCC(C(=O)NC4CCC(C)CC4)C3)sc2n1 (stereo not given)	none
Cc1ccc(OCCCC(=O)N2CCN(S(=O)(=O)c3cccc(F)c3)CC2)cc1	D1 antag -33.1
O=C(c1cccc(F)c1)N1CCN(Cc2c[nH]c3ccccc23)CC1	D1 antag -54.5
O=C(Cc1ccccc1)NCCN1CCCC1	D1 antag -39
O=C(O)c1ccc(NC(=O)c2cccc(N3C(=O)C4C5CCC(C5)C4C3=O)c2)cc1 (stereo not given)	none
O=C(c1cc(COc2ccc(F)cc2Cl)on1)N1CCN(C2CCCC2)CC1	D1 antag -44.2
O=C(NCc1ccccc1)c1ccc(C2SCC(=O)N2Cc2ccccc2)cc1 (stereo not given)	D1 ag 34
CCc1cccc(NC(=O)Cn2c(-c3ccccc3)cc(C(C)=O)c2C)c1	D1 antag -33
COc1ccc(-c2nc(=S)c3ccc4ccccc4c3[nH]2)cc1	D1 antag -68
Cc1cccc(C)c1-n1cccc1/C=C1/C(=N)N2C(=NC1=O)SN=C2S(C)(=O)=O	D1 antag -66
COc1ccc(CNc2oc(/C=C/c3cc(OC)c(OC)c(OC)c3)nc2C#N)cc1	D1 ag 40
O=S(=O)(c1ccc(NC(=S)NCc2ccc(F)cc2)cc1)N1CCOCC1	D1 antag -49, D1 ag 30
CC(C)(C)C(=O)N1CCN(c2ccc(NC(=O)c3ccc([N+](=O)[O-])o3)cc2)CC1	D1 ag 48
COc1cc(CN2CCN(C(O)(c3ccccc3)c3ccccc3)CC2)cc(OC)c1OC	D1 antag -67
COc1ccc(N2CCN(C(=O)CCS(=O)(=O)c3ccc(OC)cc3)CC2)cc1	none
COc1ccc(NC(=O)c2cccc(N3C(=O)C4C5C=CC(C6CC56)C4C3=O)c2)c(OC)c1 (stereo not given)	D1 antag -39
O=C(N/N=C/c1cccc(Oc2ccccc2)c1)c1cccc(O)c1	none
Cc1ccc2c(c1)c(=O)c(C(=O)c1ccncc1)cn2CC(=O)Nc1ccccc1Cl	none
O=C(CSc1ccc(-c2ccccn2)nn1)NCc1ccc(Cl)cc1	TRHR enhancer 32
COc1ccc(/C=C/C(=O)Nc2ccc3nc4c(c(Nc5ccc(OC)c(OC)c5)c3c2)CCCC4)cc1	none
O=C(Nc1ccc(Cl)cc1)N1CCN(C(=O)C2CCCO2)CC1 (stereo not given)	none
CCOc1ccc(C(C)=O)cc1COC(=O)c1ccc2c(c1)NC(=O)CS2	none
CCOC(=O)c1c(C)oc2nc(C)nc(Nc3cc(C)cc(C)c3)c12	none
OCC1(CCOc2ccccc2)CCN(Cc2ccccc2C(F)(F)F)CC1	none
COc1cc(Cc2cnc(N)nc2N)cc(OC)c1OC	D1 antag -48!
CCOc1ccc(N2C(=O)c3ccccc3C2=O)cc1	none
Cc1nc(Nc2ccc(S(N)(=O)=O)cc2)sc1C(=O)Nc1ccccc1	D1 antag -55
CCCCC(CC)C(=O)Nc1cc(C(=O)NCCC)ccc1N1CCC2(CC1)CC(c1ccccc1)=NO2 (stereo not given)	TRHR enhancer 37.6
CCCCc1ccc(NC(=O)c2cc3c(=O)n4ccccc4nc3s2)cc1	none
COc1ccc(OC)c(CNC(=O)C2CCCN(c3ncnc4c3nc3n4CCCCC3)C2)c1 (stereo not given)	D1 antag -33.1
CCCn1c(N)c(N2CCCCC2)c(=O)n(CC(=O)Nc2ccccc2C)c1=O	none
Cc1sc2ncnc(N3CCC(C(=O)NNC(=O)COc4ccccc4Cl)CC3)c2c1C	none
O=C(CCCCn1c(=O)[nH]c2ccsc2c1=O)N1CCN(c2cccc(Cl)c2)CC1	D1 antag -36.4
CCOC(=O)Cn1c(=O)oc2cc(S(=O)(=O)N3CCN(c4cc(C)ccc4C)CC3)ccc21	none
COc1ccc(C)cc1-n1nnnc1SCC1CCCCO1 (stereo not given)	D1 antag -36
O=C(Nc1nc(-c2ccccc2)ns1)c1cccs1	D1 antag -32
CC1CC(C)CN(c2oc(-c3ccco3)nc2C#N)C1 (stereo not given)	D1 antag -46
Cc1cc(C)n(C(=O)c2ccc(NC(=O)CC(C)C)cc2)n1	D1 antag -94
c1ccc2c(Nc3nc(N4CCOCC4)c4ccccc4n3)cccc2c1	D1 antag -47.7
COc1ccc(-c2cc(C(=O)OC3CCOC3=O)c3ccccc3n2)cc1 (stereo not given)	D1 antag -32
CN1CCN(CCCNC(=O)CCC(=O)N2CCOc3ccccc32)CC1	none
Cc1ccc2c(c1)c(=O)c(S(=O)(=O)c1ccc(F)cc1)cn2CC(=O)Nc1ccc2c(c1)OCO2	none
CCOC(=O)c1ccc(NC(=O)COc2ccc(S(=O)(=O)NC(C)CC)cc2)cc1 (stereo not given)	D1 antag -38
COc1cccc(-c2c(C(=O)N/N=C/c3ccoc3)nnn2-c2nonc2N)c1	D1 ag 77
CC(Oc1ccc(Cl)cc1)C(=O)Nc1ccc(S(=O)(=O)N2CCOCC2)cc1 (stereo not given)	D1 ag 47
COc1ccc(OCCOC(=O)c2ccc(F)c(S(=O)(=O)N3CCOCC3)c2)cc1	D1 antag -64
CC(=O)OCc1c(C(F)(F)F)nn(C)c1Oc1cccc(C(F)(F)F)c1	D1 antag -35
Cc1cc([N+](=O)[O-])ccc1NC(c1nnc(-c2ccccc2)o1)c1ccccc1F (stereo not given)	none
NS(=O)(=O)c1ccc(CCNC(=O)c2cc(=O)[nH]c3ccccc23)cc1	none
Cc1ccc(C)c(N2CCN(C(=O)CCS(=O)(=O)c3cc(Br)cc4c3N(C(=O)C3CC3)CC4)CC2)c1	none
Cc1ccccc1CNCCCSc1nnnn1-c1ccccc1	D1 ag 36
COc1cc(/C=C(/C#N)C(=O)c2c(C)[nH]c3ccccc23)ccc1OCC#N	none
Cc1cccc(C)c1NC(=O)CCCn1c(=O)c2cccn2c2ccccc21	none
CN(C)CCCOc1nn(Cc2ccccc2)c2ccccc12	D1 antag -30.6
Cc1ccccc1CSCC(=O)N/N=C/c1cccs1	D1 antag -41
CCCS(=O)(=O)N1CCCC(C(=O)NCCCN2CCN(c3ccccc3F)CC2)C1 (stereo not given)	D1 antag -38.0
COc1cccc(/C=C/c2nc(C#N)c(N3CCN(C)CC3)o2)c1	none
Oc1ccc(/C=N/Nc2nn3cnnc3c3ccccc23)cc1	D1 antag -51
COc1ccccc1CNC(=O)c1c[nH]c2ccc(S(=O)(=O)Nc3cc(C)cc(C)c3)cc2c1=O	none
O=C(COC(=O)c1ccncc1)NC(=O)C1CCCCC1	D1 antag -36
O=C(O/N=C(/c1ccccc1)c1ccncc1)c1cccc(F)c1	D1 antag -59
CC1CCN(CCCNC(=O)c2cc(Sc3ccc(F)cc3)nc3ccccc23)CC1	D1 ag 44
